From PubChem BioAssay AID1159580 (chemical genetic matrix, 2015)
The campaign covered roughly 5,500 compounds. About 2,000 (36%) were called active. About 18% were inconclusive and are not listed. No stated cut-off is given here; in the data, active means normalized growth mostly below about 0.91 (no sharp cut-off); inconclusive means no clear call, values can overlap the other calls; inactive means mostly above about 0.92. The list shows a part of the results.

Test: chemical genetic growth profiling, strain panel (AID 1159580);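 further: tested at 20 µM; growth read once vehicle control cultures reached saturation at 30 °C; 1 = growth at the plate median or of vehicle wells; lower values mean less growth of the strain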
Conditions: growth OD

Measured: normalized growth

CCN1CCN(C(=O)NC(C(=O)N[C@@H]2C(=O)N3[C@@H]2SC(C)(C)[C@@H]3C(=O)O)c2ccccc2)C(=O)C1=O (some centres not stated)
inactive: S. cerevisiae deletion strains, locus YJR075W, strain HOC1, active compounds read low 1.01 | S. cerevisiae deletion strains, locus YKL009W, strain mrt4, active compounds read low 1.02 | S. cerevisiae deletion strains, locus YKL068W, active compounds read low 1 | S. cerevisiae deletion strains, locus YKL085W, strain MDH1 (second series), active compounds read low 0.998 | S. cerevisiae deletion strains, locus YKL085W, strain MDH1, active compounds read low 0.998 | S. cerevisiae deletion strains, locus YKL160W, strain elf1, active compounds read low 0.985 | S. cerevisiae deletion strains, locus YKL190W, strain CNB1, active compounds read low 1.01 | S. cerevisiae deletion strains, locus YKR001C, strain vps1, active compounds read low 1.01 | S. cerevisiae deletion strains, locus YKR026C, strain gcn3, active compounds read low 0.996 | S. cerevisiae deletion strains, locus YKR091W, strain srl3, active compounds read low 1 | S. cerevisiae deletion strains, locus YLL001W, strain dnm1, active compounds read low 0.979 | S. cerevisiae deletion strains, locus YLL026W, active compounds read low 1.01 | S. cerevisiae deletion strains, locus YLL041C, strain sdh2, active compounds read low 0.997 | S. cerevisiae deletion strains, locus YLR027C, strain aat2, active compounds read low 0.998 | S. cerevisiae deletion strains, locus YLR039C, strain RIC1, active compounds read low 0.991 | S. cerevisiae deletion strains, locus YLR058C, strain SHM2, active compounds read low 1.02 | S. cerevisiae deletion strains, locus YLR102C, strain apc9, active compounds read low 1 | S. cerevisiae deletion strains, locus YLR113W, strain HOG1, active compounds read low 0.987 | S. cerevisiae deletion strains, locus YLR221C, strain rsa3, active compounds read low 1 | S. cerevisiae deletion strains, locus YLR258W, strain gsy2, active compounds read low 1 | S. cerevisiae deletion strains, locus YLR262C, strain YPT6 (second series), active compounds read low 0.983 | S. cerevisiae deletion strains, locus YLR262C, strain YPT6, active compounds read low 0.993 | S. cerevisiae deletion strains, locus YLR268W, strain sec22, active compounds read low 1.02 | S. cerevisiae deletion strains, locus YLR320W, strain mms22, active compounds read low 0.978 | S. cerevisiae deletion strains, locus YLR330W, strain CHS5, active compounds read low 1.01 | S. cerevisiae deletion strains, locus YLR342W, strain FKS1 (second series), active compounds read low 1.03 | S. cerevisiae deletion strains, locus YLR342W, strain FKS1, active compounds read low 0.991 | S. cerevisiae deletion strains, locus YLR357W, strain rsc2, active compounds read low 0.957 | S. cerevisiae deletion strains, locus YLR370C, strain arc18, active compounds read low 1.01 | S. cerevisiae deletion strains, locus YLR371W, strain rom2, active compounds read low 1.01 | S. cerevisiae deletion strains, locus YLR384C, strain iki3, active compounds read low 0.992 | S. cerevisiae deletion strains, locus YLR418C, strain cdc73, active compounds read low 1 | S. cerevisiae deletion strains, locus YML016C, strain PPZ1, active compounds read low 1.01 | S. cerevisiae deletion strains, locus YML032C, strain rad52, active compounds read low 1.01 | S. cerevisiae deletion strains, locus YML120C, strain ndi1, active compounds read low 1.01 | S. cerevisiae deletion strains, locus YML124C, strain tub3, active compounds read low 1.01 | S. cerevisiae deletion strains, locus YMR058W, strain fet3, active compounds read low 1 | S. cerevisiae deletion strains, locus YMR078C, strain ctf18, active compounds read low 1 | S. cerevisiae deletion strains, locus YMR125W, strain sto1, active compounds read low 0.988 | S. cerevisiae deletion strains, locus YMR129W, active compounds read low 1 | S. cerevisiae deletion strains, locus YMR205C, strain PFK2, active compounds read low 1.01 | S. cerevisiae deletion strains, locus YMR223W, strain ubp8, active compounds read low 1.01 | S. cerevisiae deletion strains, locus YMR231W, strain pep5, active compounds read low 0.989 | S. cerevisiae deletion strains, locus YMR263W, strain SAP30, active compounds read low 1.01 | S. cerevisiae deletion strains, locus YMR307W, strain GAS1, active compounds read low 0.931 | S. cerevisiae deletion strains, locus YNL067W, strain RPL9B, active compounds read low 1.01 | S. cerevisiae deletion strains, locus YNL071W, strain lat1, active compounds read low 0.999 | S. cerevisiae deletion strains, locus YNL128W, strain TEP1, active compounds read low 1.01 | S. cerevisiae deletion strains, locus YNL153C, strain GIM3, active compounds read low 1.01 | S. cerevisiae deletion strains, locus YNL183C, strain NPR1, active compounds read low 0.967 | S. cerevisiae deletion strains, locus YNL209W, strain ssb2, active compounds read low 1 | S. cerevisiae deletion strains, locus YNL233W, strain BNI4, active compounds read low 0.995 | S. cerevisiae deletion strains, locus YNL248C, strain rpa49, active compounds read low 0.996 | S. cerevisiae deletion strains, locus YNL250W, strain rad50, active compounds read low 1.01 | S. cerevisiae deletion strains, locus YNL271C, strain bni1, active compounds read low 1.01 | S. cerevisiae deletion strains, locus YNL298W, strain CLA4, active compounds read low 1.01 | S. cerevisiae deletion strains, locus YNL307C, strain MCK1, active compounds read low 1.01 | S. cerevisiae deletion strains, locus YNL322C, strain KRE1 (second series), active compounds read low 1 | S. cerevisiae deletion strains, locus YNL322C, strain KRE1, active compounds read low 1 | S. cerevisiae deletion strains, locus YNR049C, strain mso1, active compounds read low 0.993 | S. cerevisiae deletion strains, locus YNR052C, strain pop2, active compounds read low 1.01 | S. cerevisiae deletion strains, locus YOL006C, strain TOP1, active compounds read low 1.02 | S. cerevisiae deletion strains, locus YOL012C, strain htz1 1.52 | S. cerevisiae deletion strains, locus YOL147C, strain pex11, active compounds read low 1 | S. cerevisiae deletion strains, locus YOR001W, strain rrp6, active compounds read low 0.987 | S. cerevisiae deletion strains, locus YOR061W, strain CKA2, active compounds read low 1.01 | S. cerevisiae deletion strains, locus YOR069W, strain VPS5, active compounds read low 1.01 | S. cerevisiae deletion strains, locus YOR070C, strain gyp1, active compounds read low 1 | S. cerevisiae deletion strains, locus YOR080W, strain dia2, active compounds read low 0.997 | S. cerevisiae deletion strains, locus YOR083W, strain WHI5, active compounds read low 0.976 | S. cerevisiae deletion strains, locus YOR106W, strain vam3, active compounds read low 0.984 | S. cerevisiae deletion strains, locus YOR136W, strain idh2, active compounds read low 1.01 | S. cerevisiae deletion strains, locus YOR144C, strain elg1, active compounds read low 1.01 | S. cerevisiae deletion strains, locus YOR184W, strain ser1, active compounds read low 1.02 | S. cerevisiae deletion strains, locus YOR231W, strain MKK1, active compounds read low 0.985 | S. cerevisiae deletion strains, locus YOR265W, strain rbl2, active compounds read low 1 | S. cerevisiae deletion strains, locus YOR270C, strain vph1, active compounds read low 1.01 | S. cerevisiae deletion strains, locus YOR290C, strain snf2, active compounds read low 1.01 | S. cerevisiae deletion strains, locus YOR316C, strain cot1, active compounds read low 1.01 | S. cerevisiae deletion strains, locus YPL051W, strain arl3, active compounds read low 0.983 | S. cerevisiae deletion strains, locus YPL055C, strain LGE1, active compounds read low 1.01 | S. cerevisiae deletion strains, locus YPL078C, strain atp4, active compounds read low 0.976 | S. cerevisiae deletion strains, locus YPL106C, strain sse1, active compounds read low 1.02 | S. cerevisiae deletion strains, locus YPL240C, strain hsp82, active compounds read low 0.988 | S. cerevisiae deletion strains, locus YPL241C, strain CIN2, active compounds read low 1 | S. cerevisiae deletion strains, locus YPL256C, strain CLN2, active compounds read low 0.962 | S. cerevisiae deletion strains, locus YPR119W, strain clb2, active compounds read low 1.02 | S. cerevisiae deletion strains, locus YPR141C, strain kar3, active compounds read low 1.02 | S. cerevisiae deletion strains, locus YPR163C, strain tif3, active compounds read low 1.02 | S. cerevisiae deletion strains, locus YPR167C, strain met16, active compounds read low 1.02 | S. cerevisiae deletion strains, strain wtn01, active compounds read low 1.04 | S. cerevisiae strains, strain wild type, active compounds read low 1.01
